Among the data in PubChem BioAssay AID1628 (Sanford-Burnham Center for Chemical Genomics, 2009) are z-score values, retold here.

SMILES strings stand for the structures. Screen size: about 190,000 compounds; about 930 (0.49%) were called active. This is one part of the list. Potency and affinity values are given separately. Unmarked numbers belong to inactive results.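 How the source made its calls: active means z-score of insulin promoter reporter brightness in nuclei below -3 at 5 µM, with at least 500 cells counted; inconclusive means wells with under 500 cells, flagged as toxic or sparse; inactive means the rest.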

A short description of the experiment: decrease of insulin promoter-GFP reporter – imaging, high-content screening, mouse beta cells (AID 1628). Particulars: MIN6 insulin promoter GFP reporter, at 5 µM, stronger effect = lower value.
On to `COc1ccc(Cl)cc1NC1=NCC(C)S1` (stereo unspecified), for which the z-score is -4.13 (active).
Consider `COc1ccc(CC(=O)N2CCN(C)CC2)cc1`, for which the z-score was 3.53.
As for `CC(C)N1CCN(Cc2cccc([N+](=O)[O-])c2)CC1`, the figure is 2.53; as for `Cn1c(=O)c2c(ncn2CCCl)n(C)c1=O`, 0.35; as for `CN1/C(=C\C=C2C(=O)NC(=S)NC2=O)C(C)(C)c2ccccc21`, 14.4.
As for `O=[N+]([O-])c1ccc(NCc2ccccc2)c2nonc12`, the figure is 13.4.
For `C=CCN1C(=O)/C(=C/c2ccc(N3CCOCC3)o2)C(=O)NC1=S` the value was 3.53; for `c1ccc2c(NC3=NCCS3)cccc2c1`, -5.01 (active); for `CNCCc1c[nH]c2ccccc12`, -0.16.
Regarding `CCN(CC)c1ccc(/C=N/c2sc3c(c2C#N)C2CCN3CC2)c(O)c1`, the z-score was 16.8.
As for `NC(=O)OCCSc1nnc(-c2cccc(C(N)=S)c2)o1`, the figure is 1.36; as for `Nc1cc2nc3ccccc3nc2cc1N`, 3.68; as for `CN1CCN(c2ccc(/C=C3\C(=O)NC(=S)N(c4cccc(Br)c4)C3=O)o2)CC1`, 3.97.
As for `Cc1cc([N+](=O)[O-])c2ccccc2[n+]1[O-]`, the figure is -6.12 (active); as for `COc1ccc(OCC(=O)N2CCN(C3CCC(c4ccccc4)CC3)CC2)cc1` (stereo unspecified), -4.73 (active); as for `CCCCc1ccc2[nH]cc(CCN)c2c1`, 3.13.
For `Cc1ccc(Cn2nnnc2CN2CCC(n3nnc4cc(C(F)(F)F)ccc43)CC2)cc1` the value was -3.36 (active).
Regarding `O=C(O)c1cccc2nc3ccccc3nc12`, the z-score was -0.32.
As for `CN1C(=O)C(=Cc2ccc(N3CCCCC3)o2)C(=O)N(C)C1=S`, the figure is 4.86.
As for `COc1ccccc1CN1CCN(C(=O)COc2ccccc2)CC1`, the figure is -4.58 (active); as for `c1ccc2c(N3CCNCC3)nsc2c1`, 3.06.
As for `CC1CCCC(C2(O)C(=O)Nc3ccccc32)C1=O` (stereo unspecified), the figure is 5.61; as for `N#Cc1ccccc1Cn1cc(C(=O)c2ccco2)c2ccccc21`, -6.56 (active); as for `CN1CC=C2C(C#N)=C(N)C(C#N)(C#N)C(c3ccncc3)C2C1` (stereo unspecified), 8.74.
In the case of `CCCCCCn1c(=O)c(C(=O)Nc2ccncc2)c(O)c2ccccc21`, the z-score was -5.74 (active).
Consider `CN1CCN(c2nc(Cl)ncc2F)CC1`, for which the z-score is 4.91.
For `CC1=NCCc2c1[nH]c1ccccc21` the value was -0.55; for `CC(C)[C@H]1C(=O)O[C@H](C(C)C)C(=O)N(C)[C@@H](C(C)C)C(=O)O[C@H](C(C)C)C(=O)N(C)[C@@H](C(C)C)C(=O)O[C@H](C(C)C)C(=O)N1C`, -4.32 (active); for `CCc1ccccc1N1C(=O)/C(=C/c2ccc(N3CCN(C)CC3)o2)C(=O)NC1=S`, 3.37.
In the case of `O=C1Nc2ccc(Br)cc2C(c2ccccc2Cl)=NC1O` (stereo unspecified), the z-score was -0.25.
For `O=C(/C=C/c1c[nH]c2ccccc12)c1c(O)n(CCc2ccccc2)c(=O)[nH]c1=O` the value was 16; for `CN1C2CCC1CC(=NO)C2`, 0.21.
As for `CC(C)(C)c1nc(NCc2ccc3c(c2)OCO3)c2nnn(Cc3ccccc3Cl)c2n1`, the figure is 2.04.
As for `Cc1cc(C=C2C(=O)NC(=O)NC2=O)c(C)n1-c1ccncc1`, the figure is 2.32; as for `CC(=O)OC(C)(C)/C=C/C(=O)[C@](C)(O)[C@H]1[C@H](O)C[C@@]2(C)[C@@H]3CC=C4[C@H](C[C@H](O)C(=O)C4(C)C)[C@]3(C)C(=O)C[C@]12C`, -4.32 (active); as for `O=c1[nH]c(=O)n(-c2ccc(F)cc2)c(O)c1C=Nc1ccccc1N1CCCC1`, 4.37.
For the molecule `O=C(/C=C/c1ccccc1)NCCc1cnc[nH]1`, the z-score was -0.29.
As for `CCCCn1c(O)c(C(=O)/C=C/c2c[nH]c3ccccc23)c(=O)[nH]c1=O`, the figure is 12.4; as for `COc1ccc(-c2cc(-c3ccccc3)[n+](C)c(-c3ccccc3)c2)cc1`, -4.19 (active); as for `Cc1cc2c(C(F)(F)F)cc(=O)oc2c2c1NCCC2`, 5.21.
As for `CCC(=NCCc1c[nH]c2ccccc12)c1c(O)n(C)c(=O)n(C)c1=O`, the figure is -5.98 (active); as for `Oc1c(Cl)cc(Cl)cc1CN1CCN(Cc2ccccc2)CC1`, 2.17.
As for `CCCCCCn1c(O)c(C=Nc2ccccc2N2CCOCC2)c(=O)[nH]c1=S`, the figure is 3.25.
With `CCC(=O)c1ccc(OC)c(OC)c1`, the z-score was -0.74.
For `O=c1cc(C(F)(F)F)c2cc3c4c(c2o1)CCCN4CCC3` the value was 17.3; for `CCCCCn1c(=O)c(C(=O)Nc2nc3ccccc3[nH]2)c(O)c2ccccc21`, -3.26 (active).
For `CC(Cc1ccccc1)NC(=O)CN1CCCC1=O` (stereo unspecified) the value was -3.46 (active); for `CCn1nc(/C=C/c2ccccc2)nc2c(=O)n(C)c(=O)nc1-2`, -4.69 (active).
As for `CCCCCn1c(=O)c(C(=O)Nc2cnccn2)c(O)c2ccccc21`, the figure is -5.71 (active); as for `O=C1NC(=O)N(c2ccc3c(c2)OCO3)C(=O)/C1=C/c1cccs1`, 1.66; as for `CCCCCCn1c(O)c(C=NC2CCCCC2N)c(=O)[nH]c1=O` (stereo unspecified), -0.8.
